Bioassay records: PubChem BioAssay, National Center for Advancing Translational Sciences (NCATS)
VP16 counter: VP16 counterscreen qHTS for inhibitors of ROR gamma transcriptional activity. Drosophila S2 Gal4-VP16 UAS-luciferase, luminescence, 20 h. Potency, µM (titrated, usually from 53.6 µM), for the others: at the top dose activity, negative = inhibition, hits mostly inhibitors. actives 3.5% (n = 310,000);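 note: Gal4-VP16 expression switched on by copper sulfate through the metallothionein promoter; % is set by controls: 0 for no effect and ±100 for the full control effect; nearly all actives have a fitted effect of over 50% in size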
ATXN viability: Viability Counterscreen for Primary qHTS for Inhibitors of ATXN expression. AID 651635, 2014. actives 0.49% (n = 400,000). Potency, µM (series often up to 56.7 µM), usual class: cytotoxic. S2 cells (HEK-293 line with an ATXN2-luciferase reporter) viability, CellTiter-Fluor protease fluorescence, 24 h; note: nearly all actives have a fitted effect of over 40% in size
TGFb inhibitor: qHTS for Inhibitors of TGF-b; HepG2 CAGA-GFP TGF-b/SMAD3 reporter, GFP fluorescence, 18 h; TGF-beta stimulated, 500 pg/mL final; actives 1.2% (n = 410,000); AID 588855, 2011; Potency, µM (doses to about 46.1 µM), inactives show at the highest dose activity, negative = inhibition, hits mostly inhibitors; note: % is set by controls: 0 for no effect and ±100 for the full control effect; nearly all actives have a fitted effect of over 65% in size
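Read-out: total well GFP (ex488/em500-530) summed from mean per-cell fluorescence. Cells: HEPG2 CAGA-GFP, 1% FBS DMEM, 18 h at 37 degrees C with 500 pg/mL final TGF-beta. Unstimulated wells served as the full-inhibition control; stimulated DMSO wells = 0%.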
HepG2 tox-1: qHTS for Inhibitors of TGF-b: Cytotox Counterscreen; Potency, µM (top dose mostly 46.1 µM), for the others: top-dose activity change, negative = cytotoxicity, most hits filed as cytotoxic; actives 0.76% (n = 410,000); HepG2 CAGA-GFP viability, ATP luminescence, 18 h; AID 588856, 2011
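CellTiter-Glo luminescence gave cytotoxicity after 18 hours at 37 degrees C. The cells were HepG2 CAGA-GFP in 1% FBS DMEM, stimulated with 500 pg/mL TGF-beta after compound addition. %Activity was normalised to no-cell wells (complete cell-killing) and DMSO (no toxicity), and curves were fitted and classified.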
ATXN2 expr inh: Primary qHTS for Inhibitors of ATXN expression; Potency, µM (highest dose often 57 µM), for the others: top-dose activity change, negative = inhibition, usual class: inhibitors; AID 1745845, 2022; HEK-293 ATXN2-luciferase reporter, luminescence, 24 h; actives 0.72% (n = 360,000); note: % is set by controls: 0 for no effect and ±100 for the full control effect; nearly all actives have a fitted effect of over 55% in size
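qHTS (up to 57 uM final) was run with 24 h compound exposure of reporter cells at 37 °C. Each well was multiplexed: SteadyGlo luminescence measured ATXN2-luciferase expression after a fluorogenic Gly-Phe-AFC viability readout (25 uM final).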
RORgamma inh: qHTS for inhibitors of ROR gamma transcriptional activity. Drosophila S2 Gal4-RORgamma UAS-luciferase reporter, 20 h. Potency, µM (top dose mostly 53.6 µM), inactives show top-dose activity change, negative = inhibition, hits mostly inhibitors. actives 5.4% (n = 310,000). AID 2551, 2010; note: % is set by controls: 0 for no effect and ±100 for the full control effect; nearly all actives have a fitted effect of over 60% in size
Target sequence (P51450 whole entry, looked up, the tested form may be a part): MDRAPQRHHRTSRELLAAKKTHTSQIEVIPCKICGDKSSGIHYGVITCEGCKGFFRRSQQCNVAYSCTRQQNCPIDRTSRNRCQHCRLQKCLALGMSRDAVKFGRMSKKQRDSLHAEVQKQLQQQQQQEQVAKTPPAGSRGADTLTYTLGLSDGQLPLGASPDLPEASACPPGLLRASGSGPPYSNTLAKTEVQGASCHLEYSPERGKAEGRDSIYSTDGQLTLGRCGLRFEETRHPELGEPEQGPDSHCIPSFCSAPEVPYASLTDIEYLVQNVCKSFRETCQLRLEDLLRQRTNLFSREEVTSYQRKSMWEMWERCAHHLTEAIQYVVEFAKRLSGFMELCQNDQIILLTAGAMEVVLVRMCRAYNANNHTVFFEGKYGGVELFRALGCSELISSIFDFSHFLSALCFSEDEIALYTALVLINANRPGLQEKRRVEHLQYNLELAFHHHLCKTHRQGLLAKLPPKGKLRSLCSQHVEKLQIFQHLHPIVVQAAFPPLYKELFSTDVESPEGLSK
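Stable Schneider cell line, Gal4 DNA-binding domain fused to ROR gamma, UAS-luciferase. Cmpd 1 hr RT → CuSO4 700 uM final → 20 hr RT → luciferase reagent 10 min → luminescence.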
TGFb CAGA inh: qHTS for Inhibitors of TGF-b: Confirmation of Cherry Picks; shares compounds with TGFb inhibitor; HepG2 CAGA-GFP TGF-b reporter, GFP fluorescence, 18 h; cells stimulated with TGF-beta, 500 pg/mL; Potency, µM (highest dose often 46.1 µM), for inactives: at the top dose activity, negative = inhibition, actives largely listed as inhibitors; actives 63% (n = 1,600); AID 720534, 2013; note: % is set by controls: 0 for no effect and ±100 for the full control effect; nearly all actives have a fitted effect of over 65% in size
HepG2 tox-2: qHTS for Inhibitors of TGF-b: Cytotox Counterscreen for Cherry Picks; shares compounds with TGFb inhibitor; HepG2 CAGA-GFP viability, ATP luminescence, 18 h; cells stimulated with TGF-beta, 500 pg/mL; Potency, µM (titrated, usually from 46.1 µM), inactives show at the highest dose activity, negative = cytotoxicity, hits mostly inhibitors; actives 27% (n = 1,600); note: % is set by controls: 0 for no effect and ±100 for the full control effect; nearly all actives have a fitted effect of over 70% in size
TGFb CCL64 inh: qHTS for Inhibitors of TGF-b: CCL64 Cells Orthogonal Assay for Cherry Picks; actives 41% (n = 1,600); CCL64 CAGA-GFP reporter, TGF-b stimulated, GFP fluorescence, 18 h; Potency, µM (top dose mostly 46.1 µM), inactives show at the top dose activity, negative = inhibition, most hits filed as inhibitors; shares compounds with TGFb inhibitor; note: nearly all actives have a fitted effect of over 65% in size
TGFb COP inh: qHTS for Inhibitors of TGF-b: Hit Validation in HepG2 Cells using COP promoter; shares compounds with TGFb inhibitor; HepG2 COP-GFP TGF-b reporter, GFP fluorescence, 18 h; cells stimulated by added recombinant TGF-beta; Potency, µM (series often up to 46.1 µM), for the others: at the top dose activity, negative = inhibition, usual class: inhibitors; actives 3% (n = 1,600); note: nearly all actives have a fitted effect of over 70% in size
Starred values were filed as active, the others as inactive; [ ] = remark or other dose. The list is not random: actives were taken first. Their share in the collection is about 6.3%. Calls come from the whole dose curve; as a rule, active = well fitted curve in the direction sought with a large enough effect; inconclusive = small, poorly fitted or top-dose-only effect, or another doubt; inactive = no such curve, though single readings can be large; an effect the other way counts as inactive or inconclusive. Potency is the fitted concentration of half-maximal effect.

`O=C1NC2C(=CC(O)C(O)C2O)c2cc3c(c(O)c21)OCO3` (stereo not drawn) gave ATXN viability inconclusive, TGFb inhibitor -125.7%, HepG2 tox-1 -20.8%, ATXN2 expr inh inconclusive, TGFb CAGA inh 0.0184µM*, HepG2 tox-2 0.461µM*, TGFb CCL64 inh 0.0731µM* and TGFb COP inh -8.3%.
`COc1cc2c(c(OC)c1OC)-c1ccc(O)cc1[C@@H](NC(C)=O)CC2` gave ATXN viability inconclusive, TGFb inhibitor inconclusive, HepG2 tox-1 10.6%, ATXN2 expr inh -13.0%, TGFb CAGA inh inconclusive, HepG2 tox-2 7.5%, TGFb CCL64 inh 0.517µM* and TGFb COP inh inconclusive.
For O=C(O)c1cc(Cl)ccc1Cl the results were VP16 counter -29.6% and RORgamma inh -18.0%.
CCN1C[C@@]2(COC)CCC(OC)[C@]34C5C[C@]6(O)[C@@H](OC)C[C@](OC(C)=O)(C([C@H](OC)C23)[C@H]14)C5[C@H]6OC(=O)c1ccc(OC)cc1 (stereo partly drawn) was read as VP16 counter -11.3% and RORgamma inh -0.2%.
Cc1oc(-c2cccc(Cl)c2)nc1CN1CCC(C(=O)NCCCN2CCN(c3ccc(F)cc3)CC2)CC1 was read as ATXN viability inactive, TGFb inhibitor inconclusive, HepG2 tox-1 -10.1% and ATXN2 expr inh -30.8%.
Cc1ccc(-c2cc(-c3ccc(C)cc3)[n+](-c3ccccc3)c(-c3ccc(C)cc3)c2)cc1 was read as TGFb inhibitor 1.26µM*, HepG2 tox-1 -68.8%, ATXN2 expr inh inconclusive, TGFb CAGA inh 1.46µM*, HepG2 tox-2 9.2µM*, TGFb CCL64 inh 1.64µM* and TGFb COP inh -74.6%.
Screening CN1CC[C@]23c4c5ccc(O)c4O[C@H]2[C@@H](O)C=C[C@H]3[C@H]1C5 returned ATXN viability inactive and ATXN2 expr inh 51.5%[116 µM].
`CN(C)CCN(C)CCc1ccc(Cl)c(Cl)c1` gave VP16 counter -12.6%, ATXN2 expr inh inconclusive and RORgamma inh -17.3%.
